From PubChem BioAssay (EPA / NIEHS) come the findings set out here.

The source made the active and inactive calls. The calls were made as follows: active = hit-call score of the fitted dose curve at least 0.9, where 1 is the maximum; inactive = score below 0.9.

The assay is described as follows: ATG_TGFb_CIS: Attagene CIS-FACTORIAL HepG2 Assay for human Transforming Growth Factor (TGF) (AID 2282967). Particulars: HepG2 Attagene CIS TGFb reporter, mRNA transcription; actives raise or lower the signal. How it is done:
ATG_CIS is a cell-based, multiplexed-readout assay that uses HepG2, a human liver cell line, with measurements taken at 24 hours after chemical dosing in a 24-well plate.ATG_TGFb_CIS is one of 52 assay component(s) measured or calculated from the ATG_CIS assay. It is designed to make measurements of mRNA induction, a form of inducible reporter, as detected with fluorescence intensity signals by Reverse transcription polymerase chain reaction (RT-PCR) and Capillary electrophoresis technology.Data from the assay component ATG_TGFb_CIS was analyzed into 1 assay endpoint. This assay endpoint, ATG_TGFb_CIS, was analyzed with bidirectional fitting relative to DMSO as the negative control and baseline of activity. Using a type of inducible reporter, measures of mRNA for gain or loss-of-signal activity can be used to understand the reporter gene at the transcription factor-level as they relate to the gene TGFB1. Furthermore, this assay endpoint can be referred to as a primary readout, because this assay has produced multiple assay endpoints where this one serves a reporter gene function. To generalize the intended target to other relatable targets, this assay endpoint is annotated to the growth factor intended target family, where the subfamily is transforming growth factor beta.
Human liver HepG2 cells are transiently transfected with multiple reporter transcription units (MRTUs) in 6-well plates using FuGene 6 reagent (Roche; 3 ml FuGene/1 mg DNA). The MRTU constructs are regulated by a cis-regulating element (promoter). […] A major difference between the CIS and TRANS system is that in CIS activities of endogenous TFs are measured, whereas the TRANS assay evaluates changes in activities of exogenous, chimeric NR-Gal4 proteins. […] At the end of 24 hour incubation, total RNA was isolated using TriZol reagent (Invitrogen). The isolated RNA is then reverse-transcribed using oligo(dT) primer and Mo-MLV reverse transcriptase (Invitrogen) with DNAse I (Ambion) treatment for 30 min. The one-tenth of the produced cDNA was amplified by PCR using Taq DNA polymerase (Invitrogen) and two reporter sequence-specific primers. The PCR products were fluorescently labeled by primer extension with 6-arboxyfluorescein (6-FAM) 5'-labeled reporter sequence-specific primer (2 min at 95 C, 20 s at 68 C and 10 min at 72 C) and these products were digested with 5U of HpaI (New England Biolabs) for 2h at 37 C. The fragments were purified using Qiaquick PCR columns (Qiagen), analyzed on an ABI 3130xL genetic analyzer (Applied Biosystems) with peak positions identified by using a set of X-rhodamine (ROX)-labeled MapMarker1000 molecular weight standards (BioVentures). The raw capillary electrophoresis data was processed using Attagraph software (Attagene).
On to `O=S1OC[C@@H]2[C@H](CO1)[C@]1(Cl)C(Cl)=C(Cl)[C@@]2(Cl)C1(Cl)Cl` (stereo not given in full), for which the result was inactive. The same measure, in the same setting: then `Nc1cccnc1`, with “inactive”; and `OC(Cc1ccccc1Cl)(Cn1[nH]cnc1=S)C1(Cl)CC1` (stereo not given), with “inactive”.

As to `CC(C)=CC1C(C(=O)OCc2cccc(Oc3ccccc3)c2)C1(C)C` (stereo not given), the outcome was inactive. The same measure, in the same setting: then `COCCl`, with “inactive”. The same measure, in the same setting: then `CCN(N=O)C(N)=O`, with “inactive”; and `Nc1ncn[nH]1`, with “inactive”. Same read-out and setting: then `Brc1ccc(Br)cc1`, with “inactive”. Regarding `O=[N+]([O-])c1cccc2ccccc12`, the outcome was inactive. For the molecule `C=CCOC(F)(C(F)(F)F)C(F)(F)F`, the molecule was called inactive.

For `BrCCCCBr`, the result was inactive. Still for that read-out and setting: in the case of `CC(C)C(C)(N)C#N` (stereo not given) it was “inactive”. The same measure, in the same setting: then `CCCCCCCCBr`, with “inactive”; and `C=CC(F)(C(F)(F)F)C(F)(F)C(F)(F)F` (stereo not given), with “inactive”; and `BrCC(Br)c1ccccc1` (stereo not given), with “inactive”.

As a reminder, the AC50 is the midpoint of the concentration-response curve, whichever way the signal moves. As for `Cc1ccccc1OP(=O)(Oc1ccccc1C)Oc1ccccc1C`, the AC50 was 56.1 µM (active). Consider `CC(C)[N+](=O)[O-]`, for which the result was inactive. Consider `CC(O)(CS(=O)(=O)c1ccc(F)cc1)C(=O)Nc1ccc(C#N)c(C(F)(F)F)c1` (stereo not given), for which the molecule was called inactive. `C#C[C@]1(O)CC[C@H]2[C@@H]3CCC4=CC(=O)CC[C@]4(C)[C@H]3CC[C@@]21C`: the outcome was inactive. Take `N#CCC#N`: the molecule was called inactive.

As for `O=S(=O)(Oc1ccc(Cl)cc1)c1ccc(Cl)cc1`, the half-maximal activity concentration (AC50) is 63.8 µM (active). The same measure, in the same setting: then `CC(C)N(C(=O)CCl)c1ccccc1`, with 8.03 µM (active). On to `COCC(=O)N(c1c(C)cccc1C)[C@H](C)C(=O)OC`, for which the result was inactive. As to `O=c1nc(O)n(Cl)c(=O)n1Cl`, the result was inactive.

Take `C=CCc1ccccc1O`: the molecule was called inactive.

Turning to `CC(C)(C)c1ccccc1O`, the outcome was inactive. For `C=C(C)C(=O)OCC(CC)CCCC` (stereo not given), the molecule was classed as inactive. Still for that read-out and setting: then `C#CCO`, with “inactive”; and `ClCCCCl`, with “inactive”; and `FC(F)OCC(F)(F)C(F)(F)F`, with “inactive”. `[Cl][Sn]([c]1ccccc1)([c]1ccccc1)[c]1ccccc1`: the outcome was inactive. As to `c1ccc(-c2cccc(-c3ccccc3)c2)cc1`, the AC50 was 56.6 µM (active). On to `c1ccc2c(c1)Oc1ccccc1O2`, for which the call was inactive. Take `c1csc(-c2ccc(-c3cccs3)s2)c1`: the half-maximal activity concentration (AC50) is 6.2 µM (active). Consider `Cc1ccc(OP(=O)(Oc2ccc(C)cc2C)Oc2ccc(C)cc2C)c(C)c1`, for which the result was inactive.

Regarding `O=C1c2ccccc2C(=O)C1C(=O)C(c1ccccc1)c1ccc(Cl)cc1` (stereo not given), the AC50 was 8.18 µM (active). For `NC(=O)c1ccc(N)nc1`, the result was inactive.

As to `C=C(C)[C@@H]1CC=C(C=O)CC1`, the result was inactive. For `C[N+](C)(C)Cc1ccccc1`, the result was inactive. On to `CCOC(=O)CCN(SN(C)C(=O)Oc1cccc2c1OC(C)(C)C2)C(C)C`, for which the call was inactive.
